Results on 82 compounds are retold here after paper PMC4336329 (PLoS ONE, 2015).

Screen size: about 310,000 compounds; about 14,000 (4.5%) showed an effect of 50% or more. The effect is printed as a negative number. Many of the other results were omitted from the sample, so strong results are more common in it than they were.
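Also: peak tail current of the secondary pulse compared with the same well before compound.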

For this assay, the target named is human ether-à-go-go-related gene (hERG) potassium channel (human, UniProt Q12809). Nature of the assay: primary screen, population patch clamp on CHO cells stably expressing hERG; higher = less effect of the substance.
Sequence of human ether-à-go-go-related gene (hERG) potassium channel (Q12809 whole entry, looked up): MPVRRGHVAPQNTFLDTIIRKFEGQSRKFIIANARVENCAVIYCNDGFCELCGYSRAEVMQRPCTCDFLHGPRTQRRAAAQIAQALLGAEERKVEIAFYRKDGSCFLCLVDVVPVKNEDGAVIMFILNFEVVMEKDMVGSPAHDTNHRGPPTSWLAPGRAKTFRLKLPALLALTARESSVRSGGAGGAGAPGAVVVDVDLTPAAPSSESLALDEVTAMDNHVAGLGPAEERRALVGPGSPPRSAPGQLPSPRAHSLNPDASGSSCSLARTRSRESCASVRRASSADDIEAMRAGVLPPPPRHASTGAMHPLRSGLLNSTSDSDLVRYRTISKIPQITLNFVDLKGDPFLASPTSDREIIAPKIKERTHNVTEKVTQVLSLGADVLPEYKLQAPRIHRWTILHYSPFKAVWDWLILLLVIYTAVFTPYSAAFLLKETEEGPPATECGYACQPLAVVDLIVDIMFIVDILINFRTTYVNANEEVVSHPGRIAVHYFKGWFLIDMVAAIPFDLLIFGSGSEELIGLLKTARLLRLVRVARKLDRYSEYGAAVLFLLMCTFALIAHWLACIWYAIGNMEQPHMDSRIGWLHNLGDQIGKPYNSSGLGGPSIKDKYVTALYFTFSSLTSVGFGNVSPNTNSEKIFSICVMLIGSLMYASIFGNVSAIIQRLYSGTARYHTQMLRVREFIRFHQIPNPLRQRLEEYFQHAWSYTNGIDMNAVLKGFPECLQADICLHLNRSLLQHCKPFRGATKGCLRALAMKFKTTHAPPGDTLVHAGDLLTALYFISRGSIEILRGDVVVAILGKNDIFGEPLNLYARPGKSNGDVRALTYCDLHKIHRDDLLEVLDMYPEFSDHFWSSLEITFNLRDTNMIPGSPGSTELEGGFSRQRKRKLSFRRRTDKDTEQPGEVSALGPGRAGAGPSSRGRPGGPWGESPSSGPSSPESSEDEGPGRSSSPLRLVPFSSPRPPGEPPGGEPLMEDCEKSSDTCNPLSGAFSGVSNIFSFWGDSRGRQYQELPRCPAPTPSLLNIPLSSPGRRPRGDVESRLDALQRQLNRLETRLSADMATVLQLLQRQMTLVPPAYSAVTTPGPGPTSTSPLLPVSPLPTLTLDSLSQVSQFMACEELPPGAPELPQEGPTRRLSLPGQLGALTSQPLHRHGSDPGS
`O=C(c1ccco1)N1CCCC(c2nc3c(nnn3Cc3ccc(Cl)cc3Cl)c(=O)[nH]2)C1` (stereo not shown): the “hERG current change (%, negative = inhibition) at 10uM” value was -36.1%.
`Cc1ccc(CCC(=O)Nc2ccc(Cl)cc2)o1`: the “hERG current change (%, negative = inhibition) at 10uM” value is on record as 12.8%.
The figure for `CCC(=O)NNc1ncnc2ccccc12` is 9.38%; for `COCCNC(=O)c1cc(-c2ccccn2)nc2ccc(S(=O)(=O)N3CCC(C)CC3)cc12` it is -61.8%.
Take `CCOC(=O)N1CCN(C(=O)c2ccc3nc4ccc(Cl)cc4c(=O)n3c2)CC1`: the “hERG current change (%, negative = inhibition) at 10uM” value turned out to be -45.9%.
For `COc1ccc(C)cc1S(=O)(=O)NCC(c1ccco1)N1CCc2ccccc2C1` (stereo not shown) the value was -62.8%; for `Cc1ccccc1-c1nnc(SCC(=O)NCc2ccc3c(c2)OCO3)n1C`, -8.1%; for `COc1cccc(C(=O)NCCSCc2c(F)cccc2Cl)c1`, -29%.
For `Cc1sc2ncnc(N(C)Cc3cccs3)c2c1C` the value was -53%.
Turning to `Cc1cccc(OCC(=O)Nc2cccc(-c3nnc(-c4ccccc4)o3)c2)c1C`, the “hERG current change (%, negative = inhibition) at 10uM” value is recorded as -4.37%.
The figure for `O=C(NCCc1ccccc1)C(=O)NCC1CCCN1S(=O)(=O)c1cccs1` (stereo not shown) is -22.7%; for `O=C(Cc1ccccc1)NCc1ccc2c(c1)OCO2` it is 3.22%; for `CCOC(=O)Cn1c(=N)n(CCOc2ccc3ccccc3c2)c2ccccc21.Cl` it is -75.3%.
Take `O=S(=O)(c1ccc(N2CCOCC2)cc1)N1CCOCC1`: the “hERG current change (%, negative = inhibition) at 10uM” value was determined as -5.96%.
On to `O=C(COc1c(Br)cc(Br)c2cccnc12)N1CCc2ccccc2C1`, for which the “hERG current change (%, negative = inhibition) at 10uM” value is 8.07%.
For `CCc1ccc(S(=O)(=O)Nc2cccc(-c3ccc4nnc(C)n4n3)c2)s1` the value was -11.6%; for `[Br-].c1ccc(-c2c[n+]3c(n2-c2ccccc2)SCC3)cc1`, -28.4%.
Take `CCOc1nc(NCCc2ccc(OC)c(OC)c2)nc(N2CCN(c3ccc(OC)cc3)CC2)n1`: the “hERG current change (%, negative = inhibition) at 10uM” value is -3.79%.
As for `CC(C)OC(=O)c1ccc(NC(=O)Cn2c(-c3nonc3N)nc3ccccc32)cc1`, the “hERG current change (%, negative = inhibition) at 10uM” value was 18.4%.
For `O=C(Cn1cc[n+](Cc2ccccc2)c1)c1ccc([N+](=O)[O-])cc1.[Br-]`, the “hERG current change (%, negative = inhibition) at 10uM” value worked out at -23.7%.
Regarding `COc1ccc2[nH]c(=O)c(CN(CCc3ccccc3)Cc3nnnn3CC3CCCO3)cc2c1` (stereo not shown), the “hERG current change (%, negative = inhibition) at 10uM” value is given as -53.4%.
The figure for `OCCN1CCN(Cc2cc(Br)cc(Br)c2O)CC1` is -60.8%; for `O=C1c2ccccc2NC(c2ccc3c(c2)OCCO3)N1c1ccc2c(c1)OCCO2` (stereo not shown) it is 10.9%.
Consider `COc1ccc(C(=O)CC(=O)C(=O)Nc2ccc(C)c(C)c2)cc1`, for which the “hERG current change (%, negative = inhibition) at 10uM” value is on record as -12.2%.
As for `CN(C)C=O.O=C(COC(=O)c1ccc(S(=O)(=O)N2CCCC2)cc1)Nc1cccnc1Cl`, the “hERG current change (%, negative = inhibition) at 10uM” value is given as 7.25%.
For `Cc1ccc(CNC(=O)CNC(=O)c2ccc(Br)o2)cc1`, the “hERG current change (%, negative = inhibition) at 10uM” value is 5.03%.
As for `CC1(c2ccccc2)NC(=O)N(CC(=O)N2CCOCC2)C1=O` (stereo not shown), the “hERG current change (%, negative = inhibition) at 10uM” value is 3.77%.
For `CCCCn1c(CCCNC(=O)c2ccco2)nc2ccccc21` the value was -40.5%; for `O=C1CC(N2CCSCC2)C(=O)N1c1cccc(Br)c1` (stereo not shown), -3.54%; for `Cn1c(Cn2nnc3ccccc32)nnc1SCC(=O)N1c2ccccc2CCc2ccccc21`, -23.6%.
For `COc1ccc(NC(=O)CCC(=O)Nc2ccc3nc(N4CCOCC4)cc(C)c3c2)c(OC)c1` the value was 16.5%.
The figure for `CCOC(=O)C1CCN(S(=O)(=O)c2ccc(Cl)s2)CC1` is -13.3%; for `Cc1ccc(C(=O)N2N=C(c3ccccc3O)CC2c2ccccc2)cc1` (stereo not shown) it is 14.6%; for `CCCCc1ccc(S(=O)(=O)N2CCN(C(=O)c3ccco3)CC2)cc1` it is -66.5%.
On to `COCCN(C(=O)COC(=O)c1cccc2ccccc12)c1c(N)n(Cc2ccccc2)c(=O)[nH]c1=O`, for which the “hERG current change (%, negative = inhibition) at 10uM” value is on record as -0.159%.
For the compound `Cc1ccc(NC(=O)c2cc([N+](=O)[O-])ccc2N2CCOCC2)cc1S(=O)(=O)N1CCOCC1`, the “hERG current change (%, negative = inhibition) at 10uM” value was found to be -46%.
The figure for `Clc1ccc(SCCn2ccnc2)cc1` is -1.48%; for `CCN(C(=O)CSc1nc(N)cc(=O)[nH]1)c1c(N)n(Cc2ccccc2)c(=O)[nH]c1=O` it is 2.41%; for `O=C(NCc1ccccc1Cl)c1ccc2ccccc2n1` it is -1.85%.
Turning to `COc1ccccc1CC(=O)N1CCN(c2ccccc2)CC1`, the “hERG current change (%, negative = inhibition) at 10uM” value came to 9.19%.
As for `C#Cc1ccc(CN2CCN(Cc3ccsc3)C(CCO)C2)cc1` (stereo not shown), the “hERG current change (%, negative = inhibition) at 10uM” value was -34.6%.
The figure for `COc1ccc(-n2c(SCC(=O)NNC(=O)c3ccccc3C)nnc2-c2ccncc2)cc1` is -7.21%.
For `CCCOc1ccc(/C=N\NC(=O)CCc2n[nH]c(=O)[nH]c2=O)cc1OC` the value was 2.51%; for `O=C(NC1CC2CCC1C2)C1CCN(S(=O)(=O)c2ccc(-c3nn[nH]n3)cc2)CC1` (stereo not shown), 14.4%; for `CCCc1cc(=O)oc2cc(OCC(=O)NC3CCN(Cc4ccccc4)CC3)ccc12`, -60.2%.
The figure for `Cc1cccc(NC(=O)CNC(=O)c2ccc(-n3cncn3)c([N+](=O)[O-])c2)c1C` is -9.18%.
In the case of `CCOC(=O)c1ccc(NC(=S)NNC(=O)C2(C)CC2(Cl)Cl)cc1` (stereo not shown), the “hERG current change (%, negative = inhibition) at 10uM” value was determined as 28.4%.
As for `Cc1cccc(NC(=O)c2c(C)nc3ccccn23)c1`, the “hERG current change (%, negative = inhibition) at 10uM” value is on record as -0.935%.
The figure for `C=CCc1c(C)nc(C)nc1N/N=C/c1ccc(F)cc1` is -30.9%.
The figure for `Cc1ccc2c(C)c(C(=O)N(Cc3cccs3)C3CCS(=O)(=O)C3)oc2c1` (stereo not shown) is -20.8%.
For `O=C(NC1=NCCS1)c1cc2ccccc2o1` the value was -23.8%; for `Cc1ccccc1OCC(=O)NCCc1nc2ccccc2[nH]1`, -9.27%.
Take `O=S(=O)(NCC(c1cccnc1)N1CCN(c2ccc(F)cc2)CC1)c1ccc(F)cc1` (stereo not shown): the “hERG current change (%, negative = inhibition) at 10uM” value is reported as -69%.
For `CCC(NC(=O)C1CCCO1)c1ccccc1` (stereo not shown) the value was 22.8%; for `Cc1cccc(NS(=O)(=O)c2nnc(NC(=O)c3cccc(C)c3)s2)c1`, 2.44%; for `COc1ccc(NC(=O)c2cn(CCC#N)nc2-c2cccs2)cc1`, -11.3%.
For `Cc1cccc(CN2C(=O)/C(=C\c3ccc(C(=O)NCCCN4CCN(C)CC4)cc3)Oc3ccccc32)c1` the value was -4.13%.
In the case of `C=CCN(C(=O)CCC(=O)Nc1cc(C)on1)C(C(=O)NC1CCCC1)c1ccc(C)cc1` (stereo not shown), the “hERG current change (%, negative = inhibition) at 10uM” value was 0.416%.
For `O=C(Nc1ccnn1C1CCN(Cc2ccccc2)CC1)C1CCOC1` (stereo not shown) the value was 18.8%.
The figure for `COc1cnc(-c2ccccc2)nc1OC` is 12.4%; for `CC12CCC(C(=O)NCc3ccco3)(OC1=O)C2(C)C` (stereo not shown) it is 2.02%; for `O=C(Nc1ccnn1C1CCN(CCCc2ccccc2)CC1)c1ccccc1` it is -80.8%.
For `COc1ccc(N2CCN(C(CNC(=O)c3cccc(Cl)c3)c3cccnc3)CC2)cc1` (stereo not shown) the value was -38.7%; for `Cc1ccccc1N(CC(=O)NCCSC1CCCCC1)S(=O)(=O)c1ccccc1`, -16%.
Consider `COC(=O)C1=C(c2ccc(S(C)(=O)=O)cc2)C[C@@H]2CC[C@H]1N2C(=O)NCc1cccc2ccccc12`, for which the “hERG current change (%, negative = inhibition) at 10uM” value was -61.6%.
For `COc1ccccc1CN1CCCC(N2CCN(c3ccccc3OC)CC2)C1` (stereo not shown) the value was -11.9%; for `CCOC(=O)c1oc2ccccc2c1NC(=O)COC`, -12.2%.
For `Cc1cccn2c(=O)c3cc(C(=O)NCCCOC(C)C)sc3nc12` the value was -6.24%; for `CCN(C(=O)COC(=O)c1cn(-c2ccccc2)nc1-c1ccccc1)C1CCS(=O)(=O)C1` (stereo not shown), -75.9%.
Regarding `O=C(Nc1nnc(COc2ccc(Cl)cc2)s1)c1cccs1`, the “hERG current change (%, negative = inhibition) at 10uM” value was determined as -6.91%.
The figure for `CCOC(=O)c1sc(N)c(C#N)c1CSc1nnc(C2CCCCC2)n1N` is -1.65%; for `O=C(CSc1nnc(CNc2ccccc2)o1)N1CCN(C(=O)c2ccco2)CC1` it is -17.3%.
For `O=S(=O)(Cc1ccccc1)NCCc1cccc(Cl)c1`, the “hERG current change (%, negative = inhibition) at 10uM” value is -5.57%.
For the compound `CCCCc1ccc(NC(=S)NCCN2CCOCC2)cc1`, the “hERG current change (%, negative = inhibition) at 10uM” value is -39%.
Consider `CC(C)n1cc([C@@H]2C[C@H]3CN(Cc4cccc(Cl)c4)C(=O)[C@]34CCCN24)cn1`, for which the “hERG current change (%, negative = inhibition) at 10uM” value is on record as -33.7%.
`Cc1ncoc1C(=O)N1CCc2c([nH]c3ccccc23)C1C(C)(C)C` (stereo not shown): the “hERG current change (%, negative = inhibition) at 10uM” value is -65.3%.
The figure for `CCC1=NN(C(=O)c2ccccc2Br)C(O)(c2ccc(Br)cc2)C1` (stereo not shown) is 25.2%.
The figure for `Cl.OCCNCc1c(OCc2ccc(Cl)cc2)ccc2ccccc12` is -77.4%; for `Cc1cccn2c(=O)c3cc(C(N)=S)c(=N)n(CCCN4CCOCC4)c3nc12` it is -87.6%; for `CN1C2CCC1CC(NC(=O)c1ccc(Cl)cc1)C2` (stereo not shown) it is 7.55%.
As for `Cc1c(CC(=O)N2C[C@H]3C[C@@H](C2)c2cccc(=O)n2C3)c(=O)oc2cc(O)c(Cl)cc12`, the “hERG current change (%, negative = inhibition) at 10uM” value turned out to be 9.44%.
The figure for `CCCOc1ccc(N2C(=O)CC(SCc3nc4ccccc4[nH]3)C2=O)cc1` (stereo not shown) is -41.2%.
